In PubChem BioAssay one finds z-score and composite z-score data, which are given here for nine compounds.

Assay [1] is described as follows: resazurin metabolic signal in HepG2 cells – cell-based, resazurin fluorescence, 24 h, PK04 Diversity Set, profiling panel (AID 1172). As to conditions: HepG2 viability, higher = more signal.
Assay [2] in a line: budding yeast growth changes without added modifier – OD600, strain BY4716, 24 h, basal condition, primary screen (AID 1173). As to conditions: S. cerevisiae BY4716 growth, OD600, 24 h; higher = more signal, called active from +8 up or from −8 down.
Assay [3] is described as follows: viability profiling in MM1S myeloma cells – cell-based, resazurin fluorescence, basal, 24 h, PK04 Diversity Set, profiling panel (AID 1174).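 Further: MM1S multiple myeloma cell line.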 As to conditions: higher = more signal, called active from +8 up or from −8 down. (In general: Resazurin is reduced to fluorescent resorufin, in cell work by metabolically active cells.)
Assay [4] deals with Dihydroorotate dehydrogenase (quinone), mitochondrial (Plasmodium falciparum (isolate 3D7)) (UniProt Q08210). Kind of assay: inhibition of P. falciparum DHODH – biochemical, C-terminal His tag, absorbance 600 nm, primary screen (AID 1175).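 Further: recombinant parasite enzyme with a five histidine tag at its C terminus.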 As to conditions: PfDHODH enzyme, DCIP absorbance 600 nm; higher = more signal, called active from +8 up or from −8 down.
Dihydroorotate dehydrogenase (quinone), mitochondrial (Plasmodium falciparum (isolate 3D7)), sequence (Q08210 whole entry, looked up): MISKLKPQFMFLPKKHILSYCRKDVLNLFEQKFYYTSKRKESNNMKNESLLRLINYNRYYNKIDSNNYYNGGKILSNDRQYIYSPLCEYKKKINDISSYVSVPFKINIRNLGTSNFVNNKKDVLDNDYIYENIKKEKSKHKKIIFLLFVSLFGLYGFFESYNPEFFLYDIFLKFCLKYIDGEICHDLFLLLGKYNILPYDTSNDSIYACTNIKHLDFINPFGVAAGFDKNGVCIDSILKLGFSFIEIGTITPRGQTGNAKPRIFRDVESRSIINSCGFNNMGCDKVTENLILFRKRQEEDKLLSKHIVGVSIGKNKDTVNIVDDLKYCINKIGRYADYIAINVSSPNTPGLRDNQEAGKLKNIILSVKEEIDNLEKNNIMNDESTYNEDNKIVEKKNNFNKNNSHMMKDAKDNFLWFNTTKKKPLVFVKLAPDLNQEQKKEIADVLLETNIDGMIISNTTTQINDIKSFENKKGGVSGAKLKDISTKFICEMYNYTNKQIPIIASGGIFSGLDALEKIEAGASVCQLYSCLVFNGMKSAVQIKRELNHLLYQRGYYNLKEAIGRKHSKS
The nature of assay [5]: inhibition of PAO1 biofilm formation – strain PAO1, LB-PBS medium, absorbance 600 nm, primary screen (AID 1176). As to conditions: P. aeruginosa PAO1 growth/biofilm, A600, 12 h; higher = more signal.
Assay [6] is described as follows: growth modulation of vineyard yeast isolate – strain RM11-1a, OD600, basal, 24 h, primary screen (AID 1177).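 Further: cultures grown under basal conditions with no added stressor.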 As to conditions: S. cerevisiae RM11-1a growth, OD600, 24 h; higher = more signal, called active from +8 up or from −8 down.
A short description of assay [7]: growth of efflux-deficient E. coli DRC39 – strain DRC39, OD650, 24 h, E. coli filamentation inducers, primary screen (AID 1178).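 Further: growth measured as culture turbidity by optical density at 650 nm.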 As to conditions: E. coli DRC39 acrAB, higher = more signal, called active from +8 up or from −8 down.
The nature of assay [8]: growth of efflux-deficient E. coli DRC39 – strain DRC39, OD650, 48 h, E. coli filamentation inducers, primary screen (AID 1179).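 Further: screen aims at cell division blockers that make cells filament.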 As to conditions: E. coli DRC39 delta-acrAB growth, higher = more signal, called active from +8 up or from −8 down.
A short description of assay [9]: viability profiling in RPMI8226 myeloma cells – cell-based, resazurin fluorescence, basal, 24 h, PK04 Diversity Set, profiling panel (AID 1180).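 Further: RPMI8826 multiple myeloma cell line at 5000 cells per well.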 As to conditions: higher = more signal.
For assay [10], the target named is E3 ubiquitin-protein ligase XIAP (Homo sapiens) (UniProt P98170). Kind of assay: small molecules binding XIAP protein – biophysical, small-molecule microarray, fluorescence 635 nm, primary screen (AID 1181).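 Further: score merges 667 nm emission and signal to noise over triplicate slides.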 As to conditions: higher = more signal.
E3 ubiquitin-protein ligase XIAP (Homo sapiens), sequence (P98170 whole entry, looked up, the tested form may be a part): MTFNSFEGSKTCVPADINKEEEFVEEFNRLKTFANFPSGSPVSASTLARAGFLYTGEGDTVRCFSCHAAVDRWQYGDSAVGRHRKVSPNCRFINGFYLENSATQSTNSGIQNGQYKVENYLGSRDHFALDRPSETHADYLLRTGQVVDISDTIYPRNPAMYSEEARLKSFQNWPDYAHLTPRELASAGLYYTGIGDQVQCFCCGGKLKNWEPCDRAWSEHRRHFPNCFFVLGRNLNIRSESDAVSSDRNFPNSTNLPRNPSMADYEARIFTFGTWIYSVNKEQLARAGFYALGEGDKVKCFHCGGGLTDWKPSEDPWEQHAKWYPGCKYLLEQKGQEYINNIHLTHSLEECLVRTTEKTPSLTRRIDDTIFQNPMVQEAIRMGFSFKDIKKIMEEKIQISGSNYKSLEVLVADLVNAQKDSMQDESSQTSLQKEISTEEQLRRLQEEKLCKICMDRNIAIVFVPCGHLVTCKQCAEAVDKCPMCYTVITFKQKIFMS
Assay [11] has as its system XIP peptide (Xip251-270) binding. Kind of assay: XIP fragment 251-270 binding compounds – biochemical, small-molecule microarray, fluorescence 635/667 nm, 0.1 µg/mL protein, primary screen (AID 1182). As to conditions: fluorescent protein binding, 635 nm, higher = more signal, called active from +8 up or from −8 down.
Another assay deals with XIP peptide (Xip251-270). Kind of assay: compounds binding XIP fragment 251-270 – biochemical, small-molecule microarray, fluorescence 635/667 nm, 0.5 µg/mL protein, primary screen (AID 1183). As to conditions: fluorescence 635 nm, higher = more signal.
The nature of assay [12]: blood-stage malaria parasite viability loss – strain 3D7, DAPI fluorescence, 100 nL, primary screen (AID 1184).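 Further: parasites grown inside human red blood cells in medium with human serum.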 As to conditions: P. falciparum 3D7 growth, 3 d, higher = more signal.
Assay [13] deals with Homeobox protein Hox-A13 (Mus musculus) (UniProt Q62424). In words: disruptors of Hoxa13 oligonucleotide interaction – biochemical, fluorescence polarization, labeled oligonucleotide, primary screen (AID 1185). As to conditions: Hoxa13:DNA binding, 15 min, higher = more signal, called active from +8 up or from −8 down. For orientation: Polarisation of emitted light reports the rotation of a fluorescent probe.
Homeobox protein Hox-A13 (Mus musculus), sequence (Q62424 whole entry, looked up): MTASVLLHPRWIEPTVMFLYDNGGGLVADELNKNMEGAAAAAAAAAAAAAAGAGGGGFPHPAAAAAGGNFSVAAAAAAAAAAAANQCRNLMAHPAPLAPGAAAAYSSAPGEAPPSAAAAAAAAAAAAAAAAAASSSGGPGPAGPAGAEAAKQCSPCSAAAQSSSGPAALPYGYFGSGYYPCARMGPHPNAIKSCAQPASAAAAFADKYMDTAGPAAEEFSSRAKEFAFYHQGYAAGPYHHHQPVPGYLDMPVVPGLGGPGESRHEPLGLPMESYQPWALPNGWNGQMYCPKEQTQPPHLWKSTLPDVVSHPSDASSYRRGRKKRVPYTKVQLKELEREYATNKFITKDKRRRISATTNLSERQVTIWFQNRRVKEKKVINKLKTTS

Assay [14] can be described thus: blockers of DNA damage checkpoint Chk1 activation – imaging, HeLa, hydroxyurea, phospho-Chk1 antibody, percent positive cells, primary screen (AID 1186). As to conditions: hydroxyurea-induced phospho-Chk1 immunofluorescence imaging, higher = more signal.
Assay [15] can be described thus: blockers of DNA damage checkpoint Chk1 activation – imaging, HeLa, hydroxyurea, phospho-Chk1 nuclear intensity, primary screen (AID 1187). As to conditions: hydroxyurea-induced phospho-Chk1 immunofluorescence imaging, higher = more signal.

The structures appear in SMILES notation. Calls of active or inactive are those of the source. Unless noted, how the calls were made is not given here.

Regarding `O=C(O)[C@H]1C[C@H]2C(=O)N3CCC[C@H]3C(=O)N2[C@H]1c1cccc(OCCO)c1`, the z-score was 1.32 in [1]; -0.361 (inactive) in assay [2]; 0.209 (inactive) in [3]; -0.695 (inactive) in [5]; 0.43 (inactive) in [6]; 0.481 (inactive) in [7]. Also, the z-score in assay [8] is 0.896 (inactive); in [9], 0.268; in [12], -0.0612; in assay [13], -3.62 (inactive); in assay [14], -0.217 (inactive); in assay [15] it was 0.0679 (inactive). In addition, the composite z-score in assay [4] was -0.117 (inactive); in assay [10], -0.0901; in assay [11], 0.25 (inactive); in the assay on XIP peptide (Xip251-270), 0.335.

In the case of `C=CCN1C(=O)[C@@]2(CCC(=O)OC(C)(C)C)N=C(c3ccc(OCCCO)cc3)O[C@H]2c2ccccc21`, the z-score is -0.648 in assay [1]; -1.23 (inactive) in assay [2]; -3.26 (inactive) in [3]; 1.77 (inactive) in assay [5]; -0.169 (inactive) in [6]; 0.636 (inactive) in assay [7]. The z-score is -0.242 (inactive) in [8]; -4.47 in assay [9]; -1.95 in [12]; -0.861 (inactive) in assay [13]; -0.239 (inactive) in assay [14]; -0.351 (inactive) in assay [15]. The composite z-score in assay [4] was 0.407 (inactive); in assay [10], 0.21; in assay [11], 0.841 (inactive); with XIP peptide (Xip251-270), 0.473.

For the compound `COC(=O)[C@@]1(Cc2ccccc2)[C@H]2c3cc(C(=O)N4CCCC4)n(C[C@H](O)CO)c3C[C@H]2CN1C(=O)c1ccccc1`, the z-score in assay [1] was -0.476; in assay [2] it was 1.08 (inactive); in [3] it was -0.688 (inactive); in assay [5] it was 0.0818 (inactive); in assay [6] it was 0.267 (inactive); in assay [7], -0.685 (inactive). Also, the z-score in assay [8] was -0.299 (inactive); in assay [9], -0.746; in assay [12], -1.02; in assay [13], -5.19 (inactive); in [14], 0.905 (inactive); in assay [15], 0.777 (inactive). In addition, the composite z-score was 0.355 (inactive) in [4], -0.099 in assay [10], 0.484 (inactive) in assay [11] and -0.487 in the assay with XIP peptide (Xip251-270).

In the case of `NC(=O)NCC#Cc1ccc2c(c1)[C@]1(C(=O)N2)[C@H](C(=O)O)[C@H]2C(=O)O[C@H](c3ccccc3)[C@H](c3ccccc3)N2[C@@H]1c1ccccc1OCCO`, the z-score was 1.03 in assay [1]; -1.81 (inactive) in [2]; 0.837 (inactive) in assay [3]; 2.75 (inactive) in assay [5]; -0.888 (inactive) in [6]; 0.525 (inactive) in assay [7]. In addition, the z-score in assay [8] was 1.16 (inactive); in assay [9] it was 1; in assay [12], 0.828; in assay [13] it was -5.72 (inactive); in [14], -0.0005 (inactive); in assay [15], 0.287 (inactive). The composite z-score is -0.988 (inactive) in [4], -0.0599 in assay [10], 0.638 (inactive) in [11] and 0.823 in the assay on XIP peptide (Xip251-270).

Regarding `CCCNC(=O)[C@@]1(c2ccc([N+](=O)[O-])cc2)CC(=O)N(C2CCCCC2)[C@@H]1c1ccc(CO)cc1I`, the z-score in [1] is -0.455; in assay [2], 0.641 (inactive); in [3], -0.606 (inactive); in assay [5], 0.429 (inactive); in assay [6] it was -0.327 (inactive); in [7] it was 0.549 (inactive). Besides, the z-score in assay [8] was -0.303 (inactive); in assay [9], -1.18; in assay [12], -1.66; in assay [13], -5.34 (inactive); in assay [14] it was -0.0439 (inactive); in assay [15] it was 0.329 (inactive). For the same compound, the composite z-score in assay [4] is 0.478 (inactive); in [10], 0.134; in assay [11], 0.423 (inactive); with XIP peptide (Xip251-270), 0.845.

Consider `CN(C)C(=O)[C@]1(CCC(=O)OC(C)(C)C)N=C(c2ccc(OCCCO)cc2)O[C@@H]1c1ccccc1`, for which the z-score in assay [1] is -0.0109; in assay [2], -0.0261 (inactive); in assay [3] it was 0.352 (inactive); in assay [5], 0.248 (inactive); in assay [6] it was 0.0653 (inactive); in assay [7], 0.0325 (inactive). Besides, the z-score in assay [8] is -0.384 (inactive); in [9], 0.448; in assay [12], 0.201; in assay [13] it was -5.58 (inactive); in assay [14] it was -0.0091 (inactive); in assay [15] it was 0.277 (inactive). Also, the composite z-score was -0.19 (inactive) in assay [4], -0.0773 in assay [10], 0.454 (inactive) in [11] and 0.116 in the assay on XIP peptide (Xip251-270).

With `COCCCNC(=O)[C@@H]1c2ccccc2C(=O)N(Cc2ccccc2C(F)(F)F)[C@H]1c1ccc(CO)cc1`, the z-score was 0.816 in assay [1]; -0.756 (inactive) in [2]; 1.51 (inactive) in assay [3]; -0.727 (inactive) in [5]; 0.186 (inactive) in assay [6]; 0.414 (inactive) in assay [7]. Also, the z-score in assay [8] is 0.0948 (inactive); in [9], 1.48; in assay [12] it was 0.226; in assay [13] it was -1.82 (inactive); in assay [14], -0.477 (inactive); in [15], -0.593 (inactive). Moreover, the composite z-score in [4] was -0.955 (inactive); in [10], -0.138; in assay [11], 0.348 (inactive); in the assay on XIP peptide (Xip251-270) it was -0.149.

Regarding `C[C@H]1ON(c2ccc(C(=O)OC(C)(C)C)cc2)[C@@H](c2ccc(O)cc2)[C@@H]1C(=O)N1C(=O)OC[C@@H]1c1ccccc1`, the z-score in [1] is -0.319; in [2], -0.407 (inactive); in assay [3] it was -0.263 (inactive); in assay [5], 0.294 (inactive); in [6] it was 0.759 (inactive); in assay [7] it was -0.563 (inactive). Also, the z-score in [8] is -0.148 (inactive); in assay [9], -0.782; in assay [12] it was -1.47; in assay [13], -4.21 (inactive); in assay [14] it was 0.148 (inactive); in [15] it was 0.062 (inactive). Further, the composite z-score is 0.314 (inactive) in assay [4], 0.0029 in assay [10], 0.0197 (inactive) in assay [11] and 0.446 in the assay on XIP peptide (Xip251-270).

Consider `COc1cc2c(cc1OC)CN(C(=O)[C@H]1[C@@H]3C(=O)O[C@@H](c4ccccc4)[C@@H](c4ccccc4)N3[C@@H](c3ccc(OCCO)cc3)[C@]13C(=O)Nc1ccc(C#CCCO)cc13)CC2`, for which the z-score in assay [1] was 0.687; in [2], 2.35 (inactive); in [3] it was 0.113 (inactive); in [5] it was 1.56 (inactive); in assay [6], 2.49 (inactive); in [7] it was -0.321 (inactive). In addition, the z-score is -0.61 (inactive) in [8]; 0.969 in assay [9]; -2.06 in assay [12]; 1.96 (inactive) in assay [13]; 0.0312 (inactive) in assay [14]; 0.157 (inactive) in [15]. The composite z-score in [4] is 0.129 (inactive); in [10], -0.351; in assay [11], 0.527 (inactive); with XIP peptide (Xip251-270), 0.692.
